Each structure is given as a SMILES string. Out of some 39,000 compounds screened, about 3,300 (8.5%) were called active. Only a selection was taken, and actives are over-represented in it overall.

This assay deals with HepG2. Nature of the assay: cytotoxicity call (relative viability < 0.9). The conditions noted are these: 10 µM.
Consider `C[C@@H]1CN([C@H](C)CO)C(=O)c2cccc(NC(=O)CCCCCC(=O)Nc3ccccc3N)c2O[C@H]1CN(C)Cc1ccc(Oc2ccccc2)cc1`, for which the cytotoxicity call was “inactive”.
Then `Cc1noc(C)c1NC(=O)N(C)C[C@@H]1Oc2c(NC(=O)C3CC3)cccc2C(=O)N([C@H](C)CO)C[C@@H]1C`, with “inactive”.
With `COCC#Cc1cnc2c(c1)C(=O)N([C@@H](C)CO)C[C@H](C)[C@@H](CN(C)S(=O)(=O)c1cn(C)cn1)O2`, the cytotoxicity call was “active”.
Take `C[C@@H]1CN([C@H](C)CO)C(=O)c2cc(NC(=O)Cn3cnnn3)ccc2O[C@@H]1CN(C)S(=O)(=O)c1cccs1`: the cytotoxicity call was “inactive”.
For `C[C@@H]1CN([C@H](C)CO)C(=O)c2cccc(NS(=O)(=O)c3ccc(F)cc3)c2O[C@H]1CN(C)C(=O)Nc1ccc(C(F)(F)F)cc1` the value was “inactive”; for `Cc1ccc(S(=O)(=O)Nc2ccc3c(c2)CC(=O)N([C@@H](C)CO)C[C@H](C)[C@@H](CN(C)Cc2ccc(Cl)c(Cl)c2)O3)cc1`, “inactive”; for `Cn1cc(CN2CCC3(CC2)CNC(=O)CO3)cn1`, “inactive”.
As to `Cc1ccc(S(=O)(=O)Nc2ccc3c(c2)C(=O)N([C@H](C)CO)C[C@@H](C)[C@@H](CN(C)C(=O)C2CCCCC2)OCCCC[C@@H](C)O3)cc1`, the cytotoxicity call is “inactive”.
With `C[C@@H]1CN([C@H](C)CO)C(=O)c2cc(NC(=O)Cc3cn(C)c4ccccc34)ccc2O[C@H]1CN(C)Cc1ccc(-c2ccccc2)cc1`, the cytotoxicity call is “inactive”.
For `COc1cc(OC)c2c(c1)OC(c1ccccc1)CC2=O` (stereo not drawn) the value was “inactive”; for `COc1ccc(CN(C)C[C@H]2Oc3ccc(NS(C)(=O)=O)cc3CC(=O)N([C@H](C)CO)C[C@@H]2C)cc1`, “inactive”; for `C[C@H]1CN([C@@H](C)CO)C(=O)CCCn2cc(nn2)CO[C@H]1CN(C)Cc1ccc2c(c1)OCCN2C`, “inactive”.
Consider `C[C@H]1CN([C@@H](C)CO)C(=O)c2cccc(NC(=O)Nc3ccc(F)cc3)c2O[C@H]1CN(C)CC1CCCCC1`, for which the cytotoxicity call was “inactive”.
As for `C[C@H](CO)N1C[C@H](C)[C@H](CN(C)C(=O)Nc2cccc(C(F)(F)F)c2)OCc2ccccc2-c2ccccc2C1=O`, the cytotoxicity call was “inactive”.
Then `COC1C(O)CC(=O)OC(C)CC=CC=CC(O)C(C)CC(CC=O)C1OC1OC(C)C(OC2CC(C)(O)C(OC(=O)CC(C)C)C(C)O2)C(N(C)C)C1O` (stereo not drawn) [KITASAMYCINS [A1 shown] ], with “inactive”.
Then `C[C@@H]1CCCCO[C@H](CN(C)Cc2ccncc2)[C@@H](C)CN([C@@H](C)CO)C(=O)c2cc(NC(=O)CCC(F)(F)F)ccc2O1`, with “inactive”.
For `C[C@H]1CN([C@@H](C)CO)C(=O)c2c(c3ccccc3n2C)-c2ccccc2CO[C@@H]1CN(C)Cc1ccc(O)cc1` the value was “inactive”; for `C[C@H]1CN([C@@H](C)CO)C(=O)c2cc(NC(=O)Cc3ccccc3)ccc2O[C@H]1CN(C)Cc1ccc(-c2ccccc2)cc1`, “inactive”; for `COc1ccc(S(=O)(=O)Nc2ccc3c(c2)CC(=O)N([C@@H](C)CO)C[C@H](C)[C@H](CN(C)Cc2ccc(Cl)c(Cl)c2)O3)cc1`, “active”.
Consider `CN1CCC(OC(c2ccccc2)c2ccccc2)CC1.Cl`, for which the cytotoxicity call is “inactive”.
Then `C[C@H](CO)N1C[C@H](C)[C@@H](CN(C)Cc2ccc(C(F)(F)F)cc2)Oc2c(NC(=O)Nc3ccc(F)cc3)cccc2C1=O`, with “active”; and `C[C@@H]1CN([C@@H](C)CO)C(=O)c2cc(/C=C/c3ccccc3)cnc2O[C@H]1CN(C)C(=O)c1cnccn1`, with “inactive”; and `C=CCC[C@@H](Cc1ccc(F)cc1)C(=O)OC[C@@H]1CCCN1C(=O)[C@H](CC=C)CC(=O)N(CCO)Cc1ccccc1`, with “inactive”.
For the compound `Cc1cc(-c2ccccc2)oc2cc3ccccc3c1-2`, the cytotoxicity call is “inactive”.
`C[C@@H]1CN([C@H](C)CO)C(=O)c2cc(NC(=O)Nc3ccc(F)cc3)ccc2O[C@@H](C)CCCCO[C@H]1CN(C)S(=O)(=O)c1cccs1`: the cytotoxicity call was “inactive”.
On to `NCCN1CCO[C@@H](CC(=O)Nc2cc(Cl)cc(Cl)c2)C1=O`, for which the cytotoxicity call is “inactive”.
On to `Cc1ccc(N2C(=O)c3ccccc3[C@](C)(C(=O)NCCN3CCOCC3)[C@@H]2c2ccc(CO)cc2)nc1`, for which the cytotoxicity call is “inactive”.
Then `COCC#Cc1ccc([C@H]2[C@@H](CO)N3C(=O)CN(C(=O)C4CCOCC4)C[C@H]23)cc1`, with “inactive”; and `C[C@@H]1CCCCO[C@H](CN(C)Cc2ccc(C(F)(F)F)cc2)[C@H](C)CN([C@@H](C)CO)C(=O)c2cc(NS(=O)(=O)c3cccs3)ccc2O1`, with “active”; and `O=C1CCC(C(=O)O)CC1`, with “inactive”.
For `Nc1ncnc2c1ncn2[C@H]1CCCO1` the value was “inactive”; for `Cc1cc(C(=O)N2CCCC[C@@H]2CCOc2cccc(CN(C)Cc3cccc4cccnc34)c2)c(=O)[nH]c1C`, “inactive”.
For `C[C@@H]1CCCCO[C@@H](CN(C)CC2CCCCC2)[C@H](C)CN([C@@H](C)CO)C(=O)c2cc(NC(=O)Nc3cccc4ccccc34)ccc2O1` the value was “active”; for `C[C@H]1CCCCO[C@@H](CN(C)CC2CCCCC2)[C@@H](C)CN([C@@H](C)CO)C(=O)c2cc(NC(=O)Nc3cccc4ccccc34)ccc2O1`, “active”.
As to `Cc1noc(C)c1S(=O)(=O)Nc1ccc2c(c1)CC(=O)N([C@H](C)CO)C[C@H](C)[C@@H](CN(C)Cc1ccc(Oc3ccccc3)cc1)O2`, the cytotoxicity call is “active”.
As for `C[C@H]1CCCCO[C@H](CN(C)C(=O)C2CCCCC2)[C@@H](C)CN([C@@H](C)CO)C(=O)c2cc(NC(=O)Nc3ccc4c(c3)OCO4)ccc2O1`, the cytotoxicity call is “inactive”.
For the compound `C[C@@H]1CCCCO[C@@H](CN(C)Cc2ccc(C(F)(F)F)cc2)[C@H](C)CN([C@@H](C)CO)C(=O)c2cc(NC(=O)C3CCCCC3)ccc2O1`, the cytotoxicity call was “inactive”.
Then `CO[C@H]1CN(C)C(=O)c2ccc(NS(=O)(=O)c3cn(C)cn3)cc2OC[C@H](C)N(Cc2cccc(F)c2)C[C@H]1C`, with “inactive”.

Values taken from the antibiotic and cytotoxicity screens of Wong et al. (2023).
